For five compounds, z-score and composite z-score results are on record in PubChem BioAssay.

The nature of assay [1]: compound effects on lung adenocarcinoma cell viability – A549, calcein-AM fluorescence, 48 h, basal, profiling panel (AID 1162). Also: test concentration not given here. As to conditions: higher = more signal.
A short description of assay [2]: compound effects on differentiated 3T3-L1 adipocyte viability – cell-based, 3T3-L1 adipocytes, calcein-AM fluorescence, 48 h, basal, profiling panel (AID 1163). Also: test concentration not given here. The following applies: 3T3-L1 adipocytes viability, higher = more signal.
Assay [3] is described as follows: compound effects on hepatocellular carcinoma cell viability – HepG2, calcein-AM fluorescence, 48 h, basal, profiling panel (AID 1164). Also: test concentration not given here. As to conditions: higher = more signal.
Assay [4] is described as follows: compound effects on multiple myeloma cell viability – MM1S, calcein-AM fluorescence, 48 h, basal, profiling panel (AID 1165). Also: test concentration not given here. As to conditions: higher = more signal.
Assay [5] is described as follows: calcein-AM signal in unstimulated myeloma cells – cell-based, calcein-AM fluorescence, 48 h, PK04 Diversity Set, profiling panel (AID 1166).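 Also: cells grown under basal conditions without added stimulus; test concentration not given here.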 As to conditions: RPMI8226 myeloma viability, higher = more signal.
A short description of assay [6]: JC-1 mitochondrial signal, unstimulated HepG2 cells – cell-based, JC-1 fluorescence, 24 h, 100 nL compound, profiling panel (AID 1167). Also: test concentration not given here. As to conditions: HepG2 mitochondrial potential, higher = more signal.
Assay [7] in a line: JC-1 mitochondrial signal, unstimulated adipocytes – cell-based, JC-1 fluorescence, 3T3-L1 adipocytes, 24 h, 100 nL compound, profiling panel (AID 1168). Also: test concentration not given here. The following applies: JC-1 mitochondrial fluorescence, higher = more signal, called active from +8 up or from −8 down.
Assay [8] is described as follows: JC-1 mitochondrial signal, unstimulated myeloma cells – cell-based, JC-1 fluorescence, RPMI8226, 24 h, 100 nL compound, profiling panel (AID 1169). Also: test concentration not given here. As to conditions: JC-1 mitochondrial potential fluorescence, higher = more signal.
Assay [9] in a line: JC-1 mitochondrial signal, unstimulated MM1S myeloma – cell-based, JC-1 fluorescence, 24 h, 100 nL compound, profiling panel (AID 1170). Also: test concentration not given here. The following applies: MM1S mitochondrial potential, higher = more signal.
A short description of assay [10]: resazurin metabolic signal in A549 cells – cell-based, resazurin fluorescence, 24 h, PK04 Diversity Set, profiling panel (AID 1171). Also: test concentration not given here. The following applies: A549 viability, higher = more signal, called active from +8 up or from −8 down. On the technique in general: The colour change of resazurin is a common sign of viable cells or microbes.
Assay [11] in a line: resazurin metabolic signal in HepG2 cells – cell-based, resazurin fluorescence, 24 h, PK04 Diversity Set, profiling panel (AID 1172). Also: test concentration not given here. The following applies: HepG2 viability, higher = more signal.
The nature of assay [12]: budding yeast growth changes without added modifier – OD600, strain BY4716, 24 h, basal condition, primary screen (AID 1173). The following applies: S. cerevisiae BY4716 growth, OD600, 24 h; higher = more signal, called active from +8 up or from −8 down.
Assay [13] can be described thus: viability profiling in MM1S myeloma cells – cell-based, resazurin fluorescence, basal, 24 h, PK04 Diversity Set, profiling panel (AID 1174). Also: test concentration not given here. The following applies: higher = more signal, called active from +8 up or from −8 down.
Assay [14] deals with Dihydroorotate dehydrogenase (quinone), mitochondrial (Plasmodium falciparum (isolate 3D7)) (UniProt Q08210). The assay is described as follows: inhibition of P. falciparum DHODH – biochemical, C-terminal His tag, absorbance 600 nm, primary screen (AID 1175).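 Also: recombinant parasite enzyme with a five histidine tag at its C terminus; test concentration not given here.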 As to conditions: PfDHODH enzyme, DCIP absorbance 600 nm; higher = more signal, called active from +8 up or from −8 down.

Assay [15] can be described thus: inhibition of PAO1 biofilm formation – strain PAO1, LB-PBS medium, absorbance 600 nm, primary screen (AID 1176). Also: test concentration not given here. The following applies: P. aeruginosa PAO1 growth/biofilm, A600, 12 h; higher = more signal.
Assay [16] in a line: growth modulation of vineyard yeast isolate – strain RM11-1a, OD600, basal, 24 h, primary screen (AID 1177).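 Also: cultures grown under basal conditions with no added stressor; test concentration not given here.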 As to conditions: S. cerevisiae RM11-1a growth, OD600, 24 h; higher = more signal, called active from +8 up or from −8 down.
Assay [17] in a line: growth of efflux-deficient E. coli DRC39 – strain DRC39, OD650, 24 h, E. coli filamentation inducers, primary screen (AID 1178).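 Also: growth measured as culture turbidity by optical density at 650 nm; test concentration not given here.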 As to conditions: E. coli DRC39 acrAB, higher = more signal, called active from +8 up or from −8 down.
Assay [18] is described as follows: growth of efflux-deficient E. coli DRC39 – strain DRC39, OD650, 48 h, E. coli filamentation inducers, primary screen (AID 1179).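 Also: screen aims at cell division blockers that make cells filament.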 As to conditions: E. coli DRC39 delta-acrAB growth, higher = more signal, called active from +8 up or from −8 down.
Assay [19] in a line: viability profiling in RPMI8226 myeloma cells – cell-based, resazurin fluorescence, basal, 24 h, PK04 Diversity Set, profiling panel (AID 1180).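 Also: RPMI8826 multiple myeloma cell line at 5000 cells per well; test concentration not given here.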 The following applies: higher = more signal.
Assay [20] addresses E3 ubiquitin-protein ligase XIAP (Homo sapiens) (UniProt P98170). The assay is described as follows: small molecules binding XIAP protein – biophysical, small-molecule microarray, fluorescence 635 nm, primary screen (AID 1181).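 Also: score merges 667 nm emission and signal to noise over triplicate slides.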 The following applies: higher = more signal.

The source made the active and inactive calls. Unless noted, no rule for the calls is given here.

Chain of E3 ubiquitin-protein ligase XIAP (Homo sapiens) (P98170 whole entry, looked up): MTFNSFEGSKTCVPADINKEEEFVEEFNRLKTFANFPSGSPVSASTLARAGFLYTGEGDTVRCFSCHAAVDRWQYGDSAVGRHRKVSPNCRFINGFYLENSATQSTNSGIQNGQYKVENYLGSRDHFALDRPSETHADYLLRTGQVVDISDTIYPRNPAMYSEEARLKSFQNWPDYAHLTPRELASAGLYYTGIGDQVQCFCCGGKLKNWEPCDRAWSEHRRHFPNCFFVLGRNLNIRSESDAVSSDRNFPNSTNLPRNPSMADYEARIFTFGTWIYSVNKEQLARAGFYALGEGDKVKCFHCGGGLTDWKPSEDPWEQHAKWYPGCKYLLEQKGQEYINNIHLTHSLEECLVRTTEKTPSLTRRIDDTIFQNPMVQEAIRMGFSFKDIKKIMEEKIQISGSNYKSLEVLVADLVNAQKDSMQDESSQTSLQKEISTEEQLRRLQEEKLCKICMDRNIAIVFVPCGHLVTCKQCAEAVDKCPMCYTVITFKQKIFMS
Chain of Dihydroorotate dehydrogenase (quinone), mitochondrial (Plasmodium falciparum (isolate 3D7)) (Q08210 whole entry, looked up): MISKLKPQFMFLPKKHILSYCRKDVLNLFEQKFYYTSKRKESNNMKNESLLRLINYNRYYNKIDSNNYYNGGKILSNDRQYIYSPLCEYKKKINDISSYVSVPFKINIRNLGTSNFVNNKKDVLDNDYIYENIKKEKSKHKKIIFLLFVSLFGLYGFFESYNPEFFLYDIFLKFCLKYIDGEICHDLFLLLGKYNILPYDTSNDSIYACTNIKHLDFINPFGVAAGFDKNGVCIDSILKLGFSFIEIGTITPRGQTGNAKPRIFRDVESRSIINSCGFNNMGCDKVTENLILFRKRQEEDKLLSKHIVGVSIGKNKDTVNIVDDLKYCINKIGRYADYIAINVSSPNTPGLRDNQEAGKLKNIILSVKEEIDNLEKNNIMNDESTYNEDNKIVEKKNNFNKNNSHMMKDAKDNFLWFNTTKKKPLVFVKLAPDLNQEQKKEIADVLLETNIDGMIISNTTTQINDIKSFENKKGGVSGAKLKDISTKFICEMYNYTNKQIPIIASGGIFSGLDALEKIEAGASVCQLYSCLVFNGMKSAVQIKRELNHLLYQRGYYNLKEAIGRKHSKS

In the case of `COCCNC(=O)OCC1CCCC2(CC(OC(=O)NCc3cccc4ccccc34)CC(CCC(=O)N[C@@H](C)C(=O)OC)O2)O1` (stereo not given in full), the z-score is 1.89 in assay [1]; -0.812 in assay [2]; 0.791 in assay [3]; -0.215 in assay [4]; -0.886 in [5]; 1.64 in assay [6]. For the same compound, the z-score is -0.0355 (inactive) in [7]; -0.125 in assay [8]; -1.16 in assay [9]; 1.67 (inactive) in assay [10]; 1.77 in [11]; -0.0524 (inactive) in [12]. Further, the z-score in assay [13] is 0.343 (inactive); in [15], -0.303 (inactive); in assay [16] it was 1.36 (inactive); in assay [17] it was 0.17 (inactive); in assay [18], 0.812 (inactive); in assay [19] it was 0.79. Also, the composite z-score in [14] is 0.124 (inactive); in assay [20] it was -0.0999.
With `CC(CCN1CCCCc2nc(C)c(C)cc21)=NO[C@@H](C)c1cc(-c2c(C)cc(C)cc2C)no1`, the z-score in [1] is 1.08; in assay [2], 0.531; in assay [3], 0.148; in assay [4], -2.9; in assay [5], -3.77; in assay [6] it was 4. In addition, the z-score in [7] is 0.159 (inactive); in assay [8] it was -0.831; in assay [9], -1.74; in assay [10], 2.06 (inactive); in [11], 1.18; in assay [12] it was -6.11 (inactive). The z-score in assay [13] is 0.862 (inactive); in assay [15], -0.467 (inactive); in assay [16], -0.62 (inactive); in assay [17], 0.777 (inactive); in assay [18], 0.935 (inactive); in assay [19], 1.51. Moreover, the composite z-score in [14] was -0.525 (inactive); in [20], 0.626.
For the compound `CC(C)=NOC(C)CN1CCCCc2nc(C)c(C)cc21` (stereo not given), the z-score in assay [1] was 0.0529; in assay [2] it was -0.047; in [3] it was -0.018; in [4], -0.3; in [5] it was -0.637; in assay [6], -0.792. In addition, the z-score in assay [7] is -0.78 (inactive); in [8], -0.633; in assay [9], 0.354; in [10], -0.585 (inactive); in [11], -0.724; in [12], 0.0416 (inactive). Moreover, the z-score in assay [13] was -0.408 (inactive); in [15] it was 0.547 (inactive); in assay [16], 0.113 (inactive); in [17], 0.668 (inactive); in assay [18], -0.562 (inactive); in [19] it was -0.491. The composite z-score in assay [14] is -0.241 (inactive); in assay [20] it was 0.111.
With `CC(CCN1CCCc2nc(C)c(C)cc21)=NOC[C@@H](C)[C@H](OCc1ccccc1)C(C)C`, the z-score is 0.803 in [1]; 1.05 in assay [2]; 1.18 in [3]; -2.37 in assay [4]; 0.0389 in assay [5]; 1.94 in [6]. Moreover, the z-score in assay [7] is -0.584 (inactive); in assay [8] it was 0.395; in assay [9] it was -1.46; in [10], -0.602 (inactive); in assay [11], -0.135; in assay [12], -3.26 (inactive). Also, the z-score in assay [13] is 0.0518 (inactive); in [15], -0.0417 (inactive); in assay [16] it was -1.86 (inactive); in [17], -0.787 (inactive); in assay [18] it was 0.262 (inactive); in [19], -0.0093. Besides, the values for the composite z-score in [14] and in [20] were -2.07 (inactive) and 0.0153, respectively.
`CC(C)[C@@H](OCc1ccccc1)[C@H](C)C=NO[C@H](C)c1cn([C@@H]2COC[C@H]2O)nn1`: the z-score in assay [1] was 0.569; in assay [2], -0.478; in assay [3] it was -0.0131; in [4], 0.0238; in [5], -0.0081; in [6] it was -0.479. For the same compound, the z-score in [7] was -0.98 (inactive); in assay [8] it was 0.608; in assay [9] it was -0.601; in assay [10], -0.516 (inactive); in [11], -0.507; in assay [12], -1.28 (inactive). In addition, the z-score in assay [13] was -0.648 (inactive); in [15], -0.0296 (inactive); in assay [16], -0.0941 (inactive); in assay [17], 0.462 (inactive); in assay [18], 0.178 (inactive); in assay [19] it was -0.64. In addition, the composite z-score in assay [14] was -0.498 (inactive); in [20], -0.173.
